# Where “and” joins values, the source holds several entries; their conditions need not be identical. Equal values may be shown once. The campaign covered roughly 5,500 compounds. About 2,000 (36%) were called active. Another 18% or so got no clear call; they are omitted. Some of the results follow. A number with no mark means an inactive call. Rule as the data show it: active = normalized growth mostly below about 0.91 (no sharp cut-off); inconclusive = no clear call, values can overlap the other calls; inactive = mostly above about 0.92.
# Test: chemical genetic growth profiling, strain panel (AID 1159580);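 also: tested at 20 µM; growth read once vehicle control cultures reached saturation at 30 °C; 1 = growth at the plate median or of vehicle wells; lower values mean less growth of the strain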
# Conditions: growth OD
compound,measurement,setting,value
CN1CCc2c(c3ccccc3n2Cc2ccccc2)C1,normalized growth,"S. cerevisiae deletion strains, locus YAL013W, strain DEP1, active compounds read low",0.927
same,normalized growth,"S. cerevisiae deletion strains, locus YBR021W, strain FUR4, active compounds read low",0.631 (active)
same,normalized growth,"S. cerevisiae deletion strains, locus YBR229C, strain ROT2, active compounds read low",1
same,normalized growth,"S. cerevisiae deletion strains, locus YCL029C, strain bik1, active compounds read low",1.06
same,normalized growth,"S. cerevisiae deletion strains, locus YDL035C, strain GPR1, active compounds read low",0.913
same,normalized growth,"S. cerevisiae deletion strains, locus YDL074C, strain BRE1, active compounds read low",0.819
same,normalized growth,"S. cerevisiae deletion strains, locus YDL101C, strain DUN1, active compounds read low",1.02
same,normalized growth,"S. cerevisiae deletion strains, locus YDL134C, strain PPH21, active compounds read low",0.987
same,normalized growth,"S. cerevisiae deletion strains, locus YDL185W, strain tfp1, active compounds read low",1.01
same,normalized growth,"S. cerevisiae deletion strains, locus YDL192W, strain arf1, active compounds read low",1.01
same,normalized growth,"S. cerevisiae deletion strains, locus YDR101C, strain arx1, active compounds read low",1
same,normalized growth,"S. cerevisiae deletion strains, locus YDR150W, strain NUM1, active compounds read low",1.01
same,normalized growth,"S. cerevisiae deletion strains, locus YDR162C, strain NBP2, active compounds read low",0.992
same,normalized growth,"S. cerevisiae deletion strains, locus YDR318W, strain mcm21, active compounds read low",0.992
same,normalized growth,"S. cerevisiae deletion strains, locus YDR388W, active compounds read low",0.981
same,normalized growth,"S. cerevisiae deletion strains, locus YDR502C, strain sam2, active compounds read low",0.953
same,normalized growth,"S. cerevisiae deletion strains, locus YEL061C, strain CIN8, active compounds read low",1
same,normalized growth,"S. cerevisiae deletion strains, locus YER110C, active compounds read low",1.01
same,normalized growth,"S. cerevisiae deletion strains, locus YER155C, strain BEM2, active compounds read low",1.02
same,normalized growth,"S. cerevisiae deletion strains, locus YER167W, strain BCK2, active compounds read low",0.98
same,normalized growth,"S. cerevisiae deletion strains, locus YGL078C, strain dbp3, active compounds read low",1.01
same,normalized growth,"S. cerevisiae deletion strains, locus YGL086W, strain mad1, active compounds read low",0.963
same,normalized growth,"S. cerevisiae deletion strains, locus YGL248W, strain PDE1, active compounds read low",0.998
same,normalized growth,"S. cerevisiae deletion strains, locus YGR078C, strain PAC10, active compounds read low",0.932
same,normalized growth,"S. cerevisiae deletion strains, locus YGR135W, strain pre9, active compounds read low",0.863 (active)
same,normalized growth,"S. cerevisiae deletion strains, locus YGR229C, strain SMI1, active compounds read low",0.577 (active)
same,normalized growth,"S. cerevisiae deletion strains, locus YGR252W, strain gcn5, active compounds read low",0.646 (active)
same,normalized growth,"S. cerevisiae deletion strains, locus YHR030C, strain SLT2, active compounds read low",0.949 and 1.03
same,normalized growth,"S. cerevisiae deletion strains, locus YHR079C, strain IRE1 (second series), active compounds read low",1.01
same,normalized growth,"S. cerevisiae deletion strains, locus YHR079C, strain IRE1, active compounds read low",1.03
same,normalized growth,"S. cerevisiae deletion strains, locus YHR094C, strain hxt1, active compounds read low",1.01
same,normalized growth,"S. cerevisiae deletion strains, locus YHR129C, strain ARP1, active compounds read low",1.01
same,normalized growth,"S. cerevisiae deletion strains, locus YHR200W, strain rpn10, active compounds read low",0.999
same,normalized growth,"S. cerevisiae deletion strains, locus YIL066C, strain RNR3, active compounds read low",0.951
same,normalized growth,"S. cerevisiae deletion strains, locus YIL073C, strain SPO22, active compounds read low",0.956
same,normalized growth,"S. cerevisiae deletion strains, locus YIL125W, strain kgd1, active compounds read low",0.996
same,normalized growth,"S. cerevisiae deletion strains, locus YIR030C, strain dcg1, active compounds read low",1.01
same,normalized growth,"S. cerevisiae deletion strains, locus YJL095W, strain BCK1, active compounds read low",0.847 and 1.02
same,normalized growth,"S. cerevisiae deletion strains, locus YJL134W, strain LCB3, active compounds read low",1
same,normalized growth,"S. cerevisiae deletion strains, locus YJL168C, strain set2, active compounds read low",1.02
same,normalized growth,"S. cerevisiae deletion strains, locus YJL187C, strain SWE1 (second series), active compounds read low",0.96
same,normalized growth,"S. cerevisiae deletion strains, locus YJR043C, strain POL32, active compounds read low",1.06
same,normalized growth,"S. cerevisiae deletion strains, locus YJR066W, strain TOR1, active compounds read low",0.949
same,normalized growth,"S. cerevisiae deletion strains, locus YJR075W, strain HOC1, active compounds read low",0.934
same,normalized growth,"S. cerevisiae deletion strains, locus YKL009W, strain mrt4, active compounds read low",0.934
same,normalized growth,"S. cerevisiae deletion strains, locus YKL068W, active compounds read low",0.995
same,normalized growth,"S. cerevisiae deletion strains, locus YKL085W, strain MDH1 (second series), active compounds read low",0.99
same,normalized growth,"S. cerevisiae deletion strains, locus YKL085W, strain MDH1, active compounds read low",0.99
same,normalized growth,"S. cerevisiae deletion strains, locus YKL190W, strain CNB1, active compounds read low",0.996
same,normalized growth,"S. cerevisiae deletion strains, locus YKR001C, strain vps1, active compounds read low",1.01
same,normalized growth,"S. cerevisiae deletion strains, locus YLR039C, strain RIC1, active compounds read low",1.4 [resistant] (active)
same,normalized growth,"S. cerevisiae deletion strains, locus YLR058C, strain SHM2, active compounds read low",0.998
same,normalized growth,"S. cerevisiae deletion strains, locus YLR102C, strain apc9, active compounds read low",1.01
same,normalized growth,"S. cerevisiae deletion strains, locus YLR113W, strain HOG1, active compounds read low",0.995
same,normalized growth,"S. cerevisiae deletion strains, locus YLR262C, strain YPT6, active compounds read low",1.56 [resistant] (active)
same,normalized growth,"S. cerevisiae deletion strains, locus YLR268W, strain sec22, active compounds read low",1.03
same,normalized growth,"S. cerevisiae deletion strains, locus YLR330W, strain CHS5, active compounds read low",1.01
same,normalized growth,"S. cerevisiae deletion strains, locus YLR342W, strain FKS1 (second series), active compounds read low",0.64 (active)
same,normalized growth,"S. cerevisiae deletion strains, locus YLR371W, strain rom2, active compounds read low",1.01
same,normalized growth,"S. cerevisiae deletion strains, locus YLR418C, strain cdc73, active compounds read low",0.714 (active)
same,normalized growth,"S. cerevisiae deletion strains, locus YML016C, strain PPZ1, active compounds read low",1
same,normalized growth,"S. cerevisiae deletion strains, locus YML032C, strain rad52, active compounds read low",0.995
same,normalized growth,"S. cerevisiae deletion strains, locus YML124C, strain tub3, active compounds read low",1.02
same,normalized growth,"S. cerevisiae deletion strains, locus YMR078C, strain ctf18, active compounds read low",1.01
same,normalized growth,"S. cerevisiae deletion strains, locus YMR223W, strain ubp8, active compounds read low",0.953
same,normalized growth,"S. cerevisiae deletion strains, locus YMR263W, strain SAP30, active compounds read low",0.912
same,normalized growth,"S. cerevisiae deletion strains, locus YMR307W, strain GAS1, active compounds read low",0.979
same,normalized growth,"S. cerevisiae deletion strains, locus YNL067W, strain RPL9B, active compounds read low",0.959
same,normalized growth,"S. cerevisiae deletion strains, locus YNL128W, strain TEP1, active compounds read low",0.58 (active)
same,normalized growth,"S. cerevisiae deletion strains, locus YNL153C, strain GIM3, active compounds read low",0.945
same,normalized growth,"S. cerevisiae deletion strains, locus YNL183C, strain NPR1, active compounds read low",0.96
same,normalized growth,"S. cerevisiae deletion strains, locus YNL233W, strain BNI4, active compounds read low",0.956
same,normalized growth,"S. cerevisiae deletion strains, locus YNL250W, strain rad50, active compounds read low",1.01
same,normalized growth,"S. cerevisiae deletion strains, locus YNL271C, strain bni1, active compounds read low",1.02
same,normalized growth,"S. cerevisiae deletion strains, locus YNL298W, strain CLA4, active compounds read low",1
same,normalized growth,"S. cerevisiae deletion strains, locus YNL307C, strain MCK1, active compounds read low",0.924
same,normalized growth,"S. cerevisiae deletion strains, locus YNL322C, strain KRE1, active compounds read low",1.01
same,normalized growth,"S. cerevisiae deletion strains, locus YNR052C, strain pop2, active compounds read low",0.98
same,normalized growth,"S. cerevisiae deletion strains, locus YOL006C, strain TOP1, active compounds read low",0.555
same,normalized growth,"S. cerevisiae deletion strains, locus YOL012C, strain htz1",1.16
same,normalized growth,"S. cerevisiae deletion strains, locus YOL147C, strain pex11, active compounds read low",1.01
same,normalized growth,"S. cerevisiae deletion strains, locus YOR061W, strain CKA2, active compounds read low",0.977
same,normalized growth,"S. cerevisiae deletion strains, locus YOR069W, strain VPS5, active compounds read low",1
same,normalized growth,"S. cerevisiae deletion strains, locus YOR136W, strain idh2, active compounds read low",0.996
same,normalized growth,"S. cerevisiae deletion strains, locus YOR144C, strain elg1, active compounds read low",1.01
same,normalized growth,"S. cerevisiae deletion strains, locus YOR184W, strain ser1, active compounds read low",0.983
same,normalized growth,"S. cerevisiae deletion strains, locus YOR231W, strain MKK1, active compounds read low",1.03
same,normalized growth,"S. cerevisiae deletion strains, locus YOR316C, strain cot1, active compounds read low",1.01
same,normalized growth,"S. cerevisiae deletion strains, locus YPL055C, strain LGE1, active compounds read low",0.731 (active)
same,normalized growth,"S. cerevisiae deletion strains, locus YPL241C, strain CIN2, active compounds read low",1
same,normalized growth,"S. cerevisiae deletion strains, locus YPL256C, strain CLN2, active compounds read low",1.06
same,normalized growth,"S. cerevisiae deletion strains, locus YPR119W, strain clb2, active compounds read low",1.02
same,normalized growth,"S. cerevisiae deletion strains, locus YPR141C, strain kar3, active compounds read low",0.999
same,normalized growth,"S. cerevisiae deletion strains, locus YPR163C, strain tif3, active compounds read low",0.991
same,normalized growth,"S. cerevisiae deletion strains, locus YPR167C, strain met16, active compounds read low",1
same,normalized growth,"S. cerevisiae deletion strains, strain wtn01, active compounds read low",0.975
same,normalized growth,"S. cerevisiae strains, strain wild type, active compounds read low",0.947

# Source: PubChem BioAssay AID1159580 (chemical genetic matrix, 2015)
